From PubChem BioAssay AID1851 (National Center for Advancing Translational Sciences (NCATS), 2009)
About 5,100 (32%) of roughly 16,000 compounds were called active. Inconclusive results (about 25%) are left out. Some of the results follow. A number with no mark means an inactive call. Calls follow the shape of the dose curve; as a rule, active = well fitted curve in the direction sought with a large enough effect; inconclusive = small, poorly fitted or top-dose-only effect, or effect the other way; inactive = no such curve, though single readings can be large or run the other way.
% is scaled to controls: 0 for no effect and ±100 for the full control effect.

Each compound was assayed against Cytochrome P450 3A4 (Homo sapiens) (UniProt P08684) (assay: Cytochrome panel assay with activity outcomes). Settings: recombinant CYP, pro-luciferin dealkylation, luminescence, p450-cyp3a4; series mostly up to 57.1 µM; activity, negative = inhibition: at the top concentration.
Cytochrome P450 3A4 (Homo sapiens), sequence (P08684 whole entry, looked up): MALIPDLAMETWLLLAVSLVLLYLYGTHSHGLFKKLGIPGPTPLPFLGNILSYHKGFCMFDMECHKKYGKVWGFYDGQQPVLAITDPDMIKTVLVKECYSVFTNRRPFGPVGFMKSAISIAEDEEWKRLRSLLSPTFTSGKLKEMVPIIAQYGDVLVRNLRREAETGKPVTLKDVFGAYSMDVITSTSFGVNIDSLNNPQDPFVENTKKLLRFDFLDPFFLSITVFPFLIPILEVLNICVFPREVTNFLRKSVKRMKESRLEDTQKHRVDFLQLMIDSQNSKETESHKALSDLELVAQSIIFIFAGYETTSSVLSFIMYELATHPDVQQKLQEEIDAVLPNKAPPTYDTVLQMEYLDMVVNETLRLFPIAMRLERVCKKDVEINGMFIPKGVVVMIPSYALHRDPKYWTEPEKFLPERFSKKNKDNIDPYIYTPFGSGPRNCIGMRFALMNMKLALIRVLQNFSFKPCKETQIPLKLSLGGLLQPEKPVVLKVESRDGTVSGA
For `COC(=O)CCC(=O)NNC(=O)c1ccc(Br)cc1`, the “activity, negative = inhibition” value was -9.71%. In the case of `CCn1c(=O)cc(SCC(=O)N2CCN(C(=O)c3ccco3)CC2)c2ccccc21`, the AC50 is reported as 7.08 µM (active). With `COC(=O)CC1C(=O)NCCN1C(=O)Nc1ccc(Cl)cc1` (stereo not given) the “activity, negative = inhibition” value was -7.49%. In the case of `O=C(c1cccc(F)c1)N1CCC2(CCCN(Cc3cc(C(F)(F)F)cc(C(F)(F)F)c3)C2)CC1`, the AC50 is reported as 10 µM (active). In the case of `CCCn1nnnc1-c1cccc(Cl)c1`, the “activity, negative = inhibition” value is reported as -8.36%. With `CC(C)NC(=O)CC(=O)N/N=C/c1ccc(Br)cc1` the “activity, negative = inhibition” value was -3.05%. `CCn1c(SCc2ccc(C)cc2)nnc1-c1nn(-c2ccccc2)ccc1=O` was tested, and the AC50 was 8.91 µM (active). `COc1ccc(OC)c(NC(=O)CSCc2cnn(-c3ccccc3)c2-n2cccc2)c1` was tested, and the AC50 was 10 µM (active). In the case of `CC(=O)O[C@H]1CC[C@@]2(C)C(=CC[C@@H]3[C@H]4CC[C@@H]([C@H](C)C(=O)O)[C@]4(C)CC[C@H]32)C1`, the activity, negative = inhibition is reported as 1.09% [at 11.4 µM]. With `O=C(c1cc(C(F)(F)F)cc(C(F)(F)F)c1)N1CCC[C@@]2(CCN(c3ncccn3)C2)C1` the AC50 was 10 µM (active). For `O=C(Nc1ccccc1)C(Cc1ccccc1)NC(=O)C12CC3CC(CC(C3)C1)C2` (stereo not given), the “activity, negative = inhibition” value was -5.95%. In the case of `CC(C)NC(=O)N1CCC2(CC1)CCN(C(=O)c1cnccn1)CC2`, the “activity, negative = inhibition” value is reported as -5.47%. With `CCc1cc2c(nc1CC)CCN(CC/C(C)=N/O[C@@H]1O[C@H](COC(C)=O)[C@H](OC(C)=O)[C@H](OC(C)=O)[C@H]1OC(C)=O)C2` the activity, negative = inhibition was -28.1% [at 11.4 µM]. For `COC(=O)[C@@H]1C[C@H]1[C@@H](NC(=O)c1ccccc1)c1ccccc1`, the “activity, negative = inhibition” value was 14.7%. `CCCCN(C)S(=O)(=O)c1ccc(C(=O)Nc2nnc(CSC)o2)cc1` was tested, and the “activity, negative = inhibition” value was 24%. `O=C1c2ccccc2C(=O)N1CC(=O)N1c2ccccc2CCc2ccccc21` was tested, and the AC50 was 12.6 µM (active). In the case of `COC(=O)[C@H](C)NC(=O)C/C=C\[C@@H](C)[C@H]1C=C[C@H](O)[C@@H](CO)O1`, the activity, negative = inhibition is reported as -25.2% [at 11.4 µM]. `CN1CCN(c2ncncc2-c2ccc(C(=O)N(C)C)cc2)CC1` was tested, and the AC50 was 15.8 µM (active). `Nc1nc(N)nc(CC(=O)O)n1` gave an activity, negative = inhibition of -10.1% [at 11.4 µM]. With `O=C1c2ccccc2C(=O)N1CC1c2ccccc2CCN1S(=O)(=O)c1ccccc1` (stereo not given) the AC50 was 2 µM (active). With `CCCCn1cnc2c(cnn2-c2ccc(F)cc2)c1=O` the “activity, negative = inhibition” value was -2.78%. For `N[C@@](CCc1ccccc1)(C(=O)O)c1ccccc1`, the activity, negative = inhibition was -0.157% [at 11.4 µM]. For `c1ccc(C(c2ccccc2)N2CC[C@@]3(CCCNC3)C2)cc1`, the AC50 was 7.94 µM (active). `COc1ccc(NC(=O)c2ccc(-n3cccn3)nc2)c(OC)c1` was tested, and the “activity, negative = inhibition” value was -25.9%. `Cc1ccc(C)c(CN2C(=O)C3CCCN3c3ccc(S(=O)(=O)N4CCOCC4)cc32)c1` (stereo not given) was tested, and the AC50 was 11.2 µM (active). In the case of `COC(=O)CCC(=O)Nc1cccc2ccccc12`, the “activity, negative = inhibition” value is reported as -5.86%. In the case of `COc1ccc(C(=O)NC(=S)NC(C)C)cc1Br`, the “activity, negative = inhibition” value is reported as -28.4%. With `O=C(COc1ccc(Br)cc1)Nc1ccc([N+](=O)[O-])cn1` the “activity, negative = inhibition” value was -23.2%. For `Cc1cccc(Cc2c(C)nc3nc(SCC(=O)NCc4ccco4)nn3c2C)c1`, the AC50 was 11.2 µM (active). In the case of `O=[n+]1c2c(n([O-])c3cc(F)c(F)cc31)CCCC2`, the “activity, negative = inhibition” value is reported as 4.83%. Compound `CN(C)CCCn1c2ccccc2c2cnccc21` has an activity, negative = inhibition of -22.2% [at 11.4 µM]. In the case of `CC(=O)C1=NOC(CNC(=O)c2c(-c3ccccc3Cl)noc2C)C1` (stereo not given), the AC50 is reported as 15.8 µM (active). In the case of `O=C1c2cccc3c(Cl)ccc(c23)C(=O)N1O`, the activity, negative = inhibition is reported as -15% [at 11.4 µM]. For `C/C(O)=C\c1nc2ccccc2oc1=O`, the “activity, negative = inhibition” value was -17.8%. In the case of `Fc1cc(Br)ccc1NC(=S)NCCc1ccccc1`, the AC50 is reported as 15.8 µM (active). For `COc1cccc(/C=c2/s/c(=C(\C#N)C(=O)N3CCOCC3)n(-c3ccccc3)c2=O)c1`, the AC50 was “inactive”. With `CC(C)Nc1cc(C(F)(F)F)nc(-c2ccccn2)n1` the “activity, negative = inhibition” value was -7.62%. In the case of `O=Nc1c(-c2c(O)[nH]c3ccccc23)[nH]c2ccccc12`, the AC50 is reported as 7.94 µM (active). For `O=c1cnc2cnc(Nc3ccccc3)nc2n1Cc1cccs1`, the AC50 was 15.8 µM (active). `O=c1c2c(-c3cccs3)csc2ncn1-c1ccc(Br)cc1` was tested, and the activity, negative = inhibition was -3.71% [at 2.29 µM]. With `CCCCSc1nc(C)cc(NC(=S)Nc2ccc(OC)cc2)n1` the AC50 was 7.08 µM (active). For `C[C@@H](C(=O)Nc1ccc2ccccc2c1)[C@H]1C[C@]1(C)[C@H](NC(=O)OCc1ccccc1)c1ccccc1`, the AC50 was 2.51 µM (active). With `COc1cc(-c2nnc(SCC3(c4ccc(Br)cc4)OCCO3)o2)cc(OC)c1OC` the AC50 was 12.6 µM (active). For `CC(=O)OC[C@@H]1O[C@H](C/C=N\O[C@@H](C)c2cc(-c3c(C)cc(C)cc3C)no2)C=C[C@@H]1OC(C)=O`, the AC50 was 3.16 µM (active). With `O=C(NCc1cn(-c2ccccc2)nc1-c1ccccc1)c1cc([N+](=O)[O-])cc([N+](=O)[O-])c1` the AC50 was 2.51 µM (active). For `CC(C)CN(CC(C)C)S(=O)(=O)N1CCC(C(=O)NCc2ccc(F)cc2)CC1`, the AC50 was 15.8 µM (active). With `Cc1cc(=O)c2cc(Cl)ccc2[nH]1` the “activity, negative = inhibition” value was -16.9%. `NC(=O)C[C@H](NC(=O)Cc1ccc(O)cc1O)C(=O)O` was tested, and the “activity, negative = inhibition” value was -18.9%. `NC(=O)CCCC1=NS(=O)(=O)c2ccccc2N1` was tested, and the “activity, negative = inhibition” value was -25.6%. `CN1CCN(CC(O)c2ccccc2)CC1` (stereo not given) was tested, and the “activity, negative = inhibition” value was -0.756%. For `Cc1cccc(CNc2nc(-c3cccnc3)nc3ccccc23)c1`, the AC50 was 1 µM (active). With `CCC/C=C(\CCC)C(NS(=O)(=O)c1ccc(C(F)(F)F)cc1)c1ccccc1` (stereo not given) the AC50 was 10 µM (active). In the case of `CCS(=O)(=O)N1CCC(C(=O)NCc2ccccc2OC)CC1`, the “activity, negative = inhibition” value is reported as 4.92% [at 11.4 µM]. `CC(=O)NN1C(=O)/C(=C\c2ccc(C)cc2)SC1=S` was tested, and the “activity, negative = inhibition” value was -28%. `CCOC(=O)CN1N=C(/C=C/c2ccc(C)cc2)CCC1=O` was tested, and the “activity, negative = inhibition” value was 19.5%. With `CC(=O)c1c(C)nc(-c2ccccc2)n1O` the “activity, negative = inhibition” value was -11%. `COC(=O)c1ccc(-n2cncn2)c(F)c1` was tested, and the AC50 was 7.94 µM (active). Work on `O=C(Nc1cc(C(F)(F)F)ccc1-n1cncn1)c1ccc(Br)cc1` yielded an activity, negative = inhibition of -10.9% [at 2.29 µM]. With `CCN(CC)S(=O)(=O)c1ccc(C(=O)Nc2ncn(Cc3ccccc3)n2)cc1` the “activity, negative = inhibition” value was -5.91%. `C/C(=C\C(=O)c1ccc(Br)cc1)NCc1ccc2c(c1)OCO2` was tested, and the AC50 was 2.51 µM (active).
